# Screening data deposited in PubChem by National Center for Advancing Translational Sciences (NCATS).
# FLuc counter = inhibits or activates purified firefly luciferase, miR-21 counter-screen; purified FLuc, Km substrates, luminescence inhibition; Potency, µM (top dose mostly 57.5 µM), for inactives: top-dose activity change, negative = inhibition, most hits filed as inhibitors; AID 588342; 6.9% of 360,000 active; P08659;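 note: plate controls were vehicle for no effect and reference inhibitor for full effect; nearly all actives have a fitted effect of over 55% in size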
# Target sequence (P08659 whole entry, looked up): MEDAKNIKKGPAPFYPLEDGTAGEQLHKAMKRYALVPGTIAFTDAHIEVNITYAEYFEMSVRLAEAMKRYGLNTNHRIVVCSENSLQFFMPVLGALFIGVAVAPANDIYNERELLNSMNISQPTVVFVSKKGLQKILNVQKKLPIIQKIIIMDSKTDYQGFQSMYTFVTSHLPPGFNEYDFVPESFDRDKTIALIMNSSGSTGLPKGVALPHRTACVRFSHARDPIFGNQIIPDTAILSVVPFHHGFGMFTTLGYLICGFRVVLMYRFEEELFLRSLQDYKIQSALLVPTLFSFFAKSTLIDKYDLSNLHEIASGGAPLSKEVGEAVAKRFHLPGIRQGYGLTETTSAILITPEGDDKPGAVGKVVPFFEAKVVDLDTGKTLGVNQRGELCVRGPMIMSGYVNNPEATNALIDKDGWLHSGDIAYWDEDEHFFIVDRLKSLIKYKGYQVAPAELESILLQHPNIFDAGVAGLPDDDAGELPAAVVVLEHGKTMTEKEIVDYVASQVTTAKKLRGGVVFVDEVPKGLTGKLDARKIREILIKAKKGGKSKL
#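 Purified P. pyralis luciferase, 10 nM final, with Km-level 10 uM D-luciferin and 10 uM ATP in 50 mM Tris acetate pH 7.5, 10 mM Mg acetate, 0.01% Tween-20, 0.05% BSA; 6-point qHTS titration about 60 µM downward; luminescence read.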
# Luc counter = Kinase-Glo luciferase inhibition (counter-screen); Q27757; Kinase-Glo luciferase, ATP luminescence, 8 min; Potency, µM (highest dose often 38.3 µM), without a hit: at the top dose activity change, negative = inhibition, usual class: inhibitors; 0.28% of 200,000 active; note: % is set by controls: 0 for no effect and ±100 for the full control effect; nearly all actives have a fitted effect of over 60% in size
#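 Luminescence was the read-out, taken after 8-minute incubation at ambient temperature. Luciferase turned over luciferin with 10 uM ATP in imidazole pH 7.2 buffer containing KCl, MgCl2, Tween 20 and BSA.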
# ELG1 genotox = induces genotoxicity in HEK293T cells with luciferase-tagged ELG1. HEK293T ELG1-luciferase reporter, luminescence, 16 h. Potency, µM (titrated, usually from 46 µM), for the others: at the top dose activity change, positive = activation, actives largely listed as activators. 1.3% of 330,000 active; note: % of control where 0% means no effect; nearly all actives have a fitted effect of over 60% in size
#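 Reporter readout depends on ELG1 protein level, which increases with genetic stress. After 16 hr compound exposure at 37 °C, luciferase activity was quantified using ONE-Glo.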
# Rab9 prom act = activators of Rab9 promoter. Huh7 Rab9 promoter-luciferase reporter, luminescence, 24 h. Potency, µM (highest dose often 9.22 µM), for inactives: at the top dose activation, negative = inhibition, usual class: activators. 2.8% of 320,000 active; note: % of control where 0% means no effect; nearly all actives have a fitted effect of over 60% in size
#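 Huh7 reporter line, Rab9 promoter upstream of luciferase. Compound exposure 24 h at 37 °C in reduced-serum medium with 10% FBS. Read-out: luminescence.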
# NPC1 promoter act = NPC1 promoter activation. Huh7 NPC1 promoter luciferase reporter, 24 h. 2.4% of 320,000 active. AID 485313. Potency, µM (top dose mostly 9.22 µM), for the others: top-dose activation, usual class: activators; note: % of control where 0% means no effect; nearly all actives have a fitted effect of over 60% in size
#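 Luminescence read-out of NPC1 promoter-driven luciferase in stably transfected Huh7 cells; compounds delivered in DMSO and left 24 h at 37C, 5% CO2, qHTS titration format.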
# SMN2 splice enh = SMN2 splice variant enhancement; HEK293 SMN2-luciferase splicing reporter, luminescence, 30-36 h; Potency, µM (doses to about 46.1 µM), for inactives: at the top dose activity change, positive = activation, usual class: activators; 2.8% of 210,000 active; AID 1458; note: % of control where 0% means no effect; nearly all actives have a fitted effect of over 55% in size
#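 HEK293 cells carry an SMN2 minigene-luciferase reporter in which exon 7 inclusion puts luciferase in frame. Cells were seeded at 2000 cells/well, attached for 10-12 hours, then exposed to compounds for 30-36 hours at 37C before ONE-Glo luminescence.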
# An asterisk follows results filed as active; ? = inconclusive; · = no result shown. The list is not random: actives were taken first. Their share in the collection is about 7.4%. Calls come from the whole dose curve; as a rule, active = well fitted curve in the direction sought with a large enough effect; inconclusive = small, poorly fitted or top-dose-only effect, or another doubt; inactive = no such curve, though single readings can be large; an effect the other way counts as inactive or inconclusive. Potency is the fitted concentration of half-maximal effect.
SMILES,FLuc counter,Luc counter,ELG1 genotox,Rab9 prom act,NPC1 promoter act,SMN2 splice enh
CN(C)CCCOC(=O)c1sc2ccccc2c1Cl,24µM*,-2%,4%,0%,-8%,·
Cc1ccc(-n2c(C)cc(/C=N/NC(=O)c3ccncc3)c2C)cc1,5.4µM*,-6%,?,4%,1%,-27%
Cc1c(C(=O)O)cccc1-c1ccc(/C=C2/NC(=O)N(c3ccccc3)C2=O)o1,9.5µM*,2%,13%,1µM*,?,·
O=C1OC(C(=O)Nc2cc(C(F)(F)F)ccc2Cl)Cc2ccccc21 (stereo not given),-1%,·,·,·,·,-13%
Cc1cc(C)cc(NS(=O)(=O)c2ccc3c(c2)NC(=O)C(C)S3)c1 (stereo not given),1%,·,·,·,·,·
Cc1cc2nc(CSc3ccc(Cl)cc3)cc(=O)n2[nH]1,17µM*,2%,-6%,-3%,-2%,12%
COc1cc(NS(=O)(=O)c2ccc(NC(=O)c3cccc(F)c3)cc2)nc(OC)n1,?,·,·,·,·,-3%
CCOc1ccc(Br)cc1C1C(C(=O)Nc2ccccc2OC)=C(C)Nc2nnnn21 (stereo not given),1%,·,·,·,·,-11%
Cc1cc(/C=N/NC(=O)c2cc3ccccc3o2)c(C)n1C,21µM*,·,-6%,-1%,-2%,·
CCN(CC)S(=O)(=O)c1cccc(C(=O)Nc2nc3cc4c(cc3s2)OCCO4)c1,9.5µM*,-3%,-18%,-6%,-3%,-77%
CCN1CCN(c2c(S(=O)(=O)c3ccc(C)c(C)c3)cnc3cc(OC)c(OC)cc23)CC1,-6%,·,·,·,·,-9%
Cc1cc(C(=O)OCC(=O)c2ccccc2)c2ccccc2n1,?,·,3%,-3%,-6%,·
CCOc1cc2sc(N3CCC(C(=O)NCCCN4CCCC4=O)CC3)nc2cc1Br,15µM*,·,-3%,1%,15%,·
Cc1ccc(C(=O)/C=C/c2ccc3ncccc3c2)cc1,3.8µM*,·,?,13%,13%,·
CCc1nnc(NC(=O)c2ccc(Br)o2)s1,?,·,13%,?,18%,·
CCCc1cc(=O)[nH]c2nnc(SCC(=O)Nc3ccc(OC)cc3)n12,-13%,·,·,·,·,·
O=C(Nc1cc(Cl)ccc1O)c1cc(-c2ccco2)on1,?,·,21µM*,18%,24%,·
COc1cc(NC(=O)c2cc(-c3ccc4c(c3)OCO4)on2)cc(OC)c1OC,2%,·,-2%,-28%,-33%,3%
O=C(N/N=C/c1cccnc1)C(O)(c1ccccc1)c1ccccc1,0%,1%,0%,-1%,-2%,-18%
Cc1ccc(Cl)cc1NC(=O)C1CCN(c2nnc(C)c3c(C)n(-c4ccccc4)nc23)CC1,-10%,·,·,·,·,·
Cc1ccc(N/N=C2\CCS(=O)(=O)c3sccc32)cc1,17µM*,-1%,10%,-1%,5%,-2%
O=C(N/N=C/c1ccc2c(c1)OCO2)c1ccc2ccccc2n1,3µM*,-10%,?,15%,2%,1%
CCC(C)n1c(=O)c2sccc2n2c(CCCC(=O)N3CCN(c4ccccc4)CC3)nnc12 (stereo not given),5%,·,·,·,·,·
O=C(CSc1nc2cc(Cl)ccc2o1)c1cccs1,19µM*,-5%,?,12%,9%,3%
Cc1ccc2c(CC(=O)Nc3c(C(=O)c4ccc(F)cc4)oc4ccccc34)coc2c1C,-5%,·,·,·,·,1%
SMILES,FLuc counter,Luc counter,ELG1 genotox,Rab9 prom act,NPC1 promoter act,SMN2 splice enh
CCc1cccc(CC)c1N(COC)C(=O)Cn1c(C)nc2ccccc21,-6%,·,·,·,·,-3%
CCC1=C2CC[C@H]3C(=O)N(CC)C(=O)[C@H]3[C@H]2[C@@]2(C)C(=O)N(CC(=O)OC)C(=O)N2C1=O,·,-17%,·,·,·,-2%
Cc1ccccc1N1CC(c2nnc(NC(=O)c3ccco3)s2)CC1=O (stereo not given),-18%,·,·,·,·,·
CC(/C=N/NC(=O)c1c(Br)cnn1C)=C\c1ccccc1,17µM*,1%,8%,17%,23%,14%
COc1ccc(CCNc2oc(-c3ccc(C)cc3)nc2C#N)cc1OC,4%,-1%,9%,-3%,6%,-40%
Cc1cccc(N(CC(=O)Nc2ccccc2C(F)(F)F)S(=O)(=O)c2ccccc2)c1C,-9%,·,·,·,·,-18%
C=CCOC(=O)N[C@H](/C(C(=O)OC)=C(\C)NCc1ccccc1)c1cccc(C(F)(F)F)c1,·,1%,·,·,·,9%
CN(Cc1nc(-c2ccccn2)no1)S(=O)(=O)c1ccc(Br)cc1,-1%,0%,6%,-2%,-1%,-19%
CN(C)CCCNc1oc(-c2ccc(Cl)cc2)nc1C#N,-11%,-1%,1%,-4%,3%,9%
COc1ccc(/C(C)=N/Nc2cccc(C(=O)O)c2)cc1OC,3.8µM*,-3%,5.2µM*,1.1µM*,1µM*,10µM*
CN(C(=O)CCc1nc2ccccc2s1)c1ccccc1,-3%,7%,?,-6%,-1%,13%
COc1cc2c(cc1OC)-c1cc(Nc3ccc(N(C)C)cc3)nc(=O)n1CC2,12µM*,·,?,-5%,-3%,·
CCc1ccc(Nc2nnc(SCC(=O)NC(=O)CN3CCCC3=O)s2)cc1,3µM*,·,7%,3%,0%,·
Cc1ccc2oc(C(=O)Nc3c(C(=O)Nc4ccccc4)oc4ccccc34)cc(=O)c2c1,1%,·,·,·,·,3%
COc1cc(OC)cc(C(=O)NCC(=O)OCc2nc3ccccc3s2)c1,9.5µM*,-8%,?,?,14%,·
COc1ccc(N2CCN(CCCNC(=O)c3nnc(Cc4ccc(F)cc4)o3)CC2)cc1,-15%,·,·,·,·,·
C/C(=N\NC(=O)c1c(Cl)c(C)nn1C)c1cccc(NC(=O)c2cccc(F)c2)c1,11µM*,·,-17%,16%,2%,·
COc1ccc(/C=N/Nc2nc(-c3cccnc3)nc3ccccc23)cc1OC,2.1µM*,·,4%,7%,5%,·
CO/N=C/c1ccc(Oc2ccc(C)cc2)nc1,17µM*,-2%,15%,20%,18%,-7%
Cc1cccc(C)c1-n1c(C)cc(/C=C2\NC(=O)NC2=O)c1C,?,-2%,14%,-8%,-1%,12%
